Laboratory results reported in PubChem BioAssay (NCATS).
Inconclusive results are not listed. Activity calls are given as the source filed them. Unless noted, the call rests on the fitted dose curve; in most records, active means well fitted curve in the direction sought with a large enough effect; inconclusive means small, poorly fitted or top-dose-only effect, or another doubt; inactive means no such curve, though single readings can be large; an effect the other way counts as inactive or inconclusive.

Assays:
[1] = Cell Viability - BJ (AID 421; calls by dose curve;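 further: potency means the concentration at half of the fitted maximal effect; cells exposed to compound for 40 hours at 37 °C before readout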); conditions: BJ fibroblast viability, qHTS
Procedure, shortened: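 Quantitative HTS: ATP depletion in BJ cells after 40 hr compound exposure in complete culture medium, detected with CellTiter-Glo; AC50 from standard Hill fits.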

[2] = Cell Viability - Jurkat (AID 426;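 active means dose-dependent loss of cell ATP signal giving a full or clear fitted curve, ranked by lower potency value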; further: potency means the concentration at half of the fitted maximal effect); conditions: qHTS
Procedure, shortened: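 Jurkat (clone E6-1, human T-cell leukemia) cells, 5000/well in complete medium, were exposed to compound for 40 hr at 37 °C. Viability was read as intracellular ATP by CellTiter-Glo luminescence; AC50 came from Hill fits of concentration-response data.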

[3] = Cell Viability - Hek293 (AID 427;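 active means compounds whose dose-response curve shows a full or clear partial loss of cell viability, called from curve shape rather than a numeric limit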;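 further: potency means the concentration at half of the fitted maximal effect; cells exposed to compound for 40 hours at 37 °C before reading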); conditions: qHTS
Procedure, shortened: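 AC50 values derive from Hill-modelled concentration-response of ATP-based luminescence, normalized between DMSO-only and 100 uM tamoxifen controls. Cells were exposed in complete culture medium for 40 hr at 37 °C before detection.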

[4] = Cell Viability - HepG2 (AID 433; calls by dose curve;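 further: potency means the concentration at half of the fitted maximal effect; potency for ATP loss meaning cytotoxicity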); conditions: qHTS
Procedure, shortened: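 In this qHTS format, a 40 h, 37 °C compound incubation of HepG2 cells in complete medium precedes a 20 min CellTiter-Glo step at room temperature. Tamoxifen and doxorubicin serve as positive controls; Hill-equation fits yield AC50.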

[5] = Cell Viability - MRC5 (AID 434; calls by dose curve;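 further: potency means the concentration at half of the fitted maximal effect; potency reflects cytotoxicity seen as loss of intracellular ATP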); conditions: MRC5 lung fibroblast viability, qHTS
Procedure, shortened: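 qHTS cytotoxicity in human lung fibroblast MRC5 cells; 40 hr treatment, 37 °C; cellular ATP by luciferase luminescence; DMSO = 0%, 100 uM tamoxifen = 100% inhibition; Hill-fit AC50.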

[6] = Cell Viability - N2a (AID 540); conditions: N2a mouse neuroblastoma cell viability; at 92.2 µM (top of the series);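 further: plate controls were DMSO alone for no effect and tamoxifen control for full effect; nearly all actives have a fitted effect of over 45% in size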
Procedure, shortened: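 Mouse neuroblastoma N2a cells (1500/well) were preincubated 5 hr at 37 °C, then exposed to compounds for 40 hr at 37 °C in complete medium. Viability was read as intracellular ATP by CellTiter-Glo luminescence; AC50 from Hill fits.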

[7] = Cell Viability - NIH 3T3 (AID 541); conditions: NIH 3T3 cell viability, qHTS; activity change, negative = cytotoxicity: at 92.2 µM (top of the series);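 further: plate controls were DMSO alone for no effect and tamoxifen positive control for full effect; nearly all actives have a fitted effect of over 25% in size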
Procedure, shortened: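 NIH 3T3 mouse embryo fibroblasts (1000 cells/well) were plated in complete medium and treated with compound for 40 hr at 37 °C. Viability was read as intracellular ATP by CellTiter-Glo luminescence; AC50 values came from Hill-equation fits of concentration-response data.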

[8] = Cell Viability - HUV-EC-C (AID 542); further: on the % scale 0 is the no-effect control and ±100 the full control effect; nearly all actives have a fitted effect of over 35% in size
Procedure, shortened: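 HUV-EC-C normal human vascular endothelial cells, 1000 cells/well, pre-incubated 5 hr at 37 °C, then exposed to compounds for 40 hr at 37 °C in complete medium. Viability measured as intracellular ATP by CellTiter-Glo luminescence; AC50 from Hill fits.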

[9] = Cell Viability - H-4-II-E (AID 543); further: on the % scale 0 is the no-effect control and ±100 the full control effect; nearly all actives have a fitted effect of over 35% in size
Procedure, shortened: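 Rat hepatoma H-4-II-E cells (1500/well) were plated, incubated 5 hr at 37 °C, then exposed to compounds for 40 hr at 37 °C. Cellular ATP was read by CellTiter-Glo luminescence; AC50 came from Hill-equation fits of concentration-response data.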

[10] = Cell Viability - SH-SY5Y (AID 544); conditions: SH-SY5Y neuroblastoma cell viability; viability change, negative = cytotoxic: at 92.2 µM (top of the series); further: nearly all actives have a fitted effect of over 55% in size
Procedure, shortened: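 Human neuroblastoma SH-SY5Y cells (1500/well) in complete medium were exposed to compounds for 40 hr at 37 °C; intracellular ATP was then quantified by CellTiter-Glo luminescence after 20 min at room temperature. AC50 came from Hill-equation concentration-response fits.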

[11] = Cell Viability - Renal Proximal Tubule (AID 545); conditions: renal proximal tubule cells viability; at 91.7 µM (top of the series), primary cells of rat origin unless noted; further: nearly all actives have a fitted effect of over 40% in size
Procedure, shortened: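 In this qHTS format, normal rat kidney-derived proximal tubule cells in complete culture medium receive compound titrations, then sit 40 hours at 37 °C before luciferase-based ATP quantitation; potency is reported as AC50 from concentration-response curves.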

[12] = Cell Viability - Mesenchymal (AID 546);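 further: cells exposed to compound for 40 hours before reading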
Procedure, shortened: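 AC50 values reflect the drop in intracellular ATP in a human kidney mesenchymal line derived from normal glomeruli. Treatment lasts 40 hr at 37 °C in complete medium, and the signal comes from CellTiter-Glo luminescence.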

[13] = Cellular Toxicity (caspase-3) HepG2 (AID 654);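 further: cells exposed to compound for 16 hours before reading; 0% = DMSO alone and 100% = caspase signal from 100 µM tamoxifen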
Procedure, shortened: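 HepG2 cells (1500/well) in complete medium were treated with compounds for 16 hr at 37 °C. Caspase-3/7 activity was then read as luminescence from peptide-aminoluciferin cleavage. AC50 came from Hill fits, normalized to DMSO and 100 uM tamoxifen.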

[14] = Cellular Toxicity (caspase-3) Jurkat (AID 655); conditions: Jurkat caspase-3 activation, luminescence, DMSO = 0%, tamoxifen = 100%; at 92.2 µM (top of the series);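 further: cells exposed to compound for 16 h at 37 °C before reading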
Procedure, shortened: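 qHTS in human Jurkat T-cell leukemia line: 16 hr compound treatment at 37 °C, caspase-3/7 activity measured by Caspase-Glo luminescence. AC50 derived from Hill equation.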

[15] = Cellular Toxicity (caspase-3) HUV-EC-C (AID 656)
Procedure, shortened: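 Concentration-dependent caspase 3/7 induction was assessed in HUV-EC-C cells exposed for 16 hours. Data scaled between DMSO and tamoxifen (100 uM) controls.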

[16] = Cellular Toxicity (caspase-3) SHSY5Y (AID 657)
Procedure, shortened: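 Readout: caspase-cleaved peptide-aminoluciferin substrate driving luciferase light in SH-SY5Y neuroblastoma cells after 16 h treatment. Response normalized to DMSO and 10 uM staurosporine controls.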

[17] = Cellular Toxicity (caspase-3) BJ (AID 658);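 further: 0% = DMSO basal and 100% = 10 µM staurosporine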
Procedure, shortened: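 Readout: Caspase-Glo 3/7 luminescence increase in BJ cells after 16 hr treatment at 37 °C. Staurosporine and tamoxifen served as positive controls; AC50 values came from Hill modelling of data normalized to DMSO and 10 uM staurosporine.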

[18] = Cellular Toxicity (caspase-3) MRC-5 (AID 659);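 further: 0% = DMSO basal and 100% = 10 µM staurosporine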
Procedure, shortened: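 Concentration-dependent caspase 3/7 activation is measured in human normal lung fibroblasts (MRC-5) following 16-hour treatment. AC50 values come from standard Hill-equation modeling of luminescence normalized to DMSO and 10 uM staurosporine.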

[19] = Cellular Toxicity (caspase-3) Mesangial (AID 660);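 further: cells exposed to compound for 16 h before the caspase read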
Procedure, shortened: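 Human renal glomerular mesangial cells (1000/well) were treated with compounds for 16 h at 37 °C in complete medium, then caspase 3/7 activity was read by Caspase-Glo luminescence. Data were normalized to DMSO and 100 uM tamoxifen; AC50 from Hill fits.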

[20] = Cellular Toxicity (caspase-3) SK-N-SH (AID 661);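 further: 0% = DMSO basal and 100% = 10 µM staurosporine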
Procedure, shortened: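 SK-N-SH human neuroblastoma cells (1500/well) were treated with compounds for 16 hr at 37 °C in complete medium; caspase 3/7 activity was read by Caspase-Glo luminescence. AC50 came from Hill fits of data normalized to DMSO and 10 uM staurosporine.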

[21] = Cellular Toxicity (caspase-3) H-4-II-E (AID 663);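 further: cells exposed to compound for 16 hr before readout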
Procedure, shortened: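 Apoptosis induction is scored as increased luminescence from caspase 3/7 substrate cleavage in rat hepatoma H-4-II-E cells exposed to compound for 16 hr. Activity is scaled between DMSO and 100 uM tamoxifen.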

[22] = Cellular Toxicity (caspase-3) Hek293 (AID 664);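 further: cells exposed to compound for 16 h at 37 °C before readout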
Procedure, shortened: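 HEK293 cells were exposed to compounds in complete medium for 16 hr at 37 °C, then caspase-3/7 activity was read by Caspase-Glo 3/7 luminescence after 20 min at room temperature. Data normalized to DMSO and 100 uM tamoxifen; AC50 from Hill fits.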

Clc1cc(Cl)c(-c2cc(Cl)c(Cl)cc2Cl)cc1Cl
active: Potency [5] 24.3 µM | activity change, negative = cytotoxicity [6] -93.1%
inactive: Potency [1] > 92 µM | Potency [2] > 92 µM | Potency [3] > 92 µM | Potency [4] > 92 µM | activity change, negative = cytotoxicity [7] -24.8% | Potency [8] | Potency [9] | Potency [10] | activity change, negative = cytotoxicity [11] -5.09% [at 91.7 µM] | outcome [12] | outcome [13] | caspase-3 activation [14] 0.996% | outcome [15] | outcome [16] | outcome [17] | outcome [18] | outcome [19] | outcome [20] | outcome [21] | outcome [22]
